# Source: PubChem BioAssay
# The list is not random: actives were taken first. Their share in the collection is about 19%.
# DT40 TDP1 CPT = qHTS for Inhibitors of human tyrosyl-DNA phosphodiesterase 1 (TDP1): qHTS in cells in presence of CPT. chicken DT40 Tdp1-/-;hTDP1 cells + 20 nM CPT, ATP luminescence, 48 h. 420,000 compounds, 12% hits. AID 686979, 2013. Potency, µM (series often up to 46.2 µM), for the others: top-dose activity change, negative = growth inhibition, hits mostly inhibitors; further: potency means the concentration at half of the fitted maximal effect; nearly all actives have a fitted effect of over 55% in size
#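 Chicken DT40 Tdp1-/- cells stably complemented with human TDP1 were seeded at 400 cells/well in medium containing 20 nM camptothecin, exposed to pin-transferred compounds, and grown at 37 °C for at least 48 hr. Viability was read as ATP luminescence.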
# ELG1 DNA repair = qHTS screen for small molecules that inhibit ELG1-dependent DNA repair in human embryonic kidney (HEK293T) cells expressing luciferase-tagged ELG1; HEK293T ELG1-luciferase reporter, luminescence, 16 h; DNA damage induced by 5-fluorouridine; Potency, µM (highest dose often 46.1 µM), for inactives: at the highest dose activity change, negative = inhibition, actives largely listed as inhibitors; 330,000 compounds, 2.3% hits; AID 504467, 2011; further: potency means the concentration at half of the fitted maximal effect; nearly all actives have a fitted effect of over 55% in size
#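 5-Fluorouridine DNA damage + compound/DMSO, 2,000 cells/well, 16 h, 37 °C/5% CO2. ONE-Glo, 30 min RT, luminescence. Readout = decrease in reporter signal.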
# HT1080 IDH1KD tx = qHTS for induction of synthetic lethality in tumor cells producing 2HG: qHTS for the HT-1080-IDH1KD cell line | Potency, µM (titrated, usually from 46.1 µM), for the others: at the top dose activity, negative = toxicity, actives largely listed as cytotoxic | AID 686971, 2013 | 360,000 compounds, 2% hits | HT-1080 IDH1 knockdown viability, ATP luminescence, 48 h;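 further: potency means the concentration at half of the fitted maximal effect; 0% = DMSO wells and -100% = cell-free medium wells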
#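 Cytotoxicity counter-line: IDH1KD HT-1080, 48 h, CellTiter-Glo. Curves classed by r2, magnitude and activity.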
# TDP1 cell noCPT = qHTS for Inhibitors of human tyrosyl-DNA phosphodiesterase 1 (TDP1): qHTS in cells in absence of CPT. DT40 Tdp1-/- hTDP1 cells, no CPT, ATP luminescence, 48 h. Potency, µM (top dose mostly 46.2 µM), inactives show at the top dose activity change, negative = growth inhibition, actives largely listed as inhibitors. 420,000 compounds, 15% hits. AID 686978, 2013; further: potency means the concentration at half of the fitted maximal effect; nearly all actives have a fitted effect of over 55% in size
#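 Chicken DT40 Tdp1-/- cells stably complemented with human TDP1 were seeded at 400 cells/well with DMSO in place of 20 nM camptothecin. After compound pinning, cells grew at least 48 hr at 37 °C; viability read by CellTiter-Glo luminescence.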
# HT1080-NT tox = qHTS for induction of synthetic lethality in tumor cells producing 2HG: qHTS for the HT-1080-NT fibrosarcoma cell line; HT-1080-NT fibrosarcoma viability, CellTiter-Glo ATP luminescence, 48 h; Potency, µM (doses to about 46.1 µM), for inactives: top-dose activity, negative = less viability, hits mostly cytotoxic; 360,000 compounds, 1.6% hits; AID 686970, 2013;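 further: NT is the 2HG producing partner of a matched IDH1 knockdown line; potency means the concentration at half of the fitted maximal effect; 0% = DMSO-treated cells and -100% = media-only wells without cells; nearly all actives have a fitted effect of over 55% in size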
#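 Viability of the 2HG-overproducing fibrosarcoma line after 48 hours of compound exposure at 37 degrees C was determined by luminescence with CellTiter-Glo, and concentration-effect curves were then fitted and categorized.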
# IL-1B inflam inh = qHTS for Inhibitors of Inflammasome Signaling: IL-1-beta AlphaLISA Primary Screen | THP-1 LPS/ATP IL-1B secretion, AlphaLISA, 16 h; active compounds read low | activity change, % at 57.5 µM | 360,000 compounds, 4.7% hits | AID 743279, 2014; in the data active means activity change below about -50%; inconclusive means mostly about -30% to -49%
#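 THP-1 cells pretreated 1 hr with compounds (up to 57.5 uM final), then stimulated with LPS (250 ng/mL final) plus ATP (1.25 mM final); secreted IL-1B measured by AlphaLISA after 16 hr, decreased signal indicating inhibition.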
# Numbers without * were called inactive; ? = inconclusive; / = no result given. Unless noted, the call rests on the fitted dose curve; in most records, active means well fitted curve in the direction sought with a large enough effect; inconclusive means small, poorly fitted or top-dose-only effect, or another doubt; inactive means no such curve, though single readings can be large; an effect the other way counts as inactive or inconclusive. Unless noted, on the % scale 0 is the no-effect control and ±100 the full control effect.
SMILES,DT40 TDP1 CPT,ELG1 DNA repair,HT1080 IDH1KD tx,TDP1 cell noCPT,HT1080-NT tox,IL-1B inflam inh
CCOC(=O)c1ccc(NC(=O)C2=C(C)C(=O)OC23CCN(C(C)=O)CC3)cc1,27.1%,/,/,1.9%,/,/
CCOC(=O)CCC(=O)NNC(=O)c1ccc(NC(=O)c2ccccc2)cc1,18.4µM*,26.9%,-3.8%,?,-6.7%,-8.4
CCOc1ccc(S(=O)(=O)Nc2cnc3ccccc3c2)cc1,18.4µM*,-19.5%,-12.9%,18.4µM*,?,32.6
COC(=O)C1CCN(S(=O)(=O)c2ccc(N3CCCCS3(=O)=O)cc2)CC1,-14.0%,/,/,-22.8%,/,/
Cn1nccc1-c1ccc(C(=O)NCc2ccc(Cl)cc2)c2occc12,?,/,-19.1%,?,-29.7%,41.4
O=C1C(NS(=O)(=O)c2cccs2)=C(N2CCN(Cc3ccccc3)CC2)C(=O)c2ccccc21,?,23.1µM*,-11.1%,16.4µM*,-1.5%,4.6
Cc1cccc(C(=O)NNC(=O)c2ccccc2O)c1,?,?,?,20.6µM*,-27.0%,31.5
CCOC(=O)C1=C(C)NC(C)=C(C(=O)OCC)C1C(=O)OCC(=O)NCCc1ccccc1,?,23.1µM*,1.4%,25.9µM*,-2.0%,-55.2*
Cc1ccc(C)c(NC(=O)CN2C(=O)CSc3nc(C)cc(C)c32)c1,-7.0%,/,/,-22.1%,/,/
COc1ccc(NC(=O)C2Cc3c(-c4cccc(F)c4)ccnc3O2)cc1OC (stereo not drawn),7.31µM*,/,?,4.61µM*,?,-15.3
CC(C)Cn1c(N)c(C(=O)CSc2nc3ncc(Cl)cc3[nH]2)c(=O)n(C)c1=O,?,?,-11.3%,16.4µM*,-3.1%,?
CCn1cc(CNC(=O)c2cc(COc3ccc(F)cc3Cl)on2)cn1,20.6µM*,17.9%,-22.4%,5.8µM*,?,-21.5
O=C1CSC(c2cn(-c3ccccc3)nc2-c2cc3ccccc3oc2=O)N1Cc1ccco1 (stereo not drawn),?,16.4µM*,-16.1%,?,-0.3%,-11.7
Cc1cc(C(=O)NC2CCCN(Cc3ccccc3F)C2)n[nH]1 (stereo not drawn),1.5%,10.7%,7.3%,10.7%,?,5.2
CN1CCN(C(c2ccc(F)cc2)c2nnnn2Cc2cccs2)CC1 (stereo not drawn),-9.8%,-1.2%,-0.2%,-23.4%,-1.3%,?
O=c1cc(CN2CCN(c3ccc(Cl)c(Cl)c3)CC2)c2ccccc2o1,-87.8%,/,-16.5%,14.6µM*,-2.4%,17.9
CNC(=O)C1Cc2c(-c3cccc(F)c3)ccnc2O1 (stereo not drawn),-10.7%,/,25.6%,4.5%,25.1%,17.3
Cc1ccc2nc(SCc3nnc(-c4cccs4)o3)[nH]c2c1,?,-3.7%,-10.5%,11.6µM*,-3.8%,2.9
CC(=O)Nc1ccc(S(=O)(=O)N(Cc2cccnc2)Cc2cc3ccccc3[nH]c2=O)cc1,16.4µM*,-33.7%,1.0%,18.4µM*,-10.5%,-1.1
CC1CCCCN1C(=O)c1ccc2c(c1)N(Cc1cccc(Cl)c1)C(=O)c1ccccc1S2=O (stereo not drawn),?,/,/,20.6µM*,/,/
Cn1cc(/C=C/C(=O)N2CCCC(C(=O)c3ccc(C(C)(C)C)cc3)C2)cn1 (stereo not drawn),?,10.0%,3.3%,?,3.6%,15.5
C/C=C(\C)C(=O)NCCN1C2=NC[C@H](Cc3ccc(O)cc3)N2C[C@H]1Cc1ccc(O)cc1,4.5%,-11.5%,6.9%,-20.3%,9.6%,25.1
CN(C)c1ccc(/C=C/c2cccc3ccccc23)cc1,-18.2%,/,/,?,/,/
O=C(Nc1ccc(F)cc1)Nc1ccccc1N1CCCCC1,?,13µM*,-12.9%,?,?,-16.6
COc1ccc(S(=O)(=O)N2CCCCCC2)cc1NC(=O)c1c2c(nc3ccccc13)CCN(Cc1ccccc1)C2,16.4µM*,?,-2.8%,?,4.1%,-1.4
SMILES,DT40 TDP1 CPT,ELG1 DNA repair,HT1080 IDH1KD tx,TDP1 cell noCPT,HT1080-NT tox,IL-1B inflam inh
O=C(NCC(c1cccnc1)N1CCc2ccccc21)c1ccc(Cl)cc1 (stereo not drawn),10.3µM*,/,/,11.6µM*,/,/
Cc1ccc(S(=O)(=O)N(C)C)cc1NC(=S)NNC(=O)C(N)=O,14.8%,-2.7%,?,8.0%,9.7%,-2.7
COc1cccc(C(=O)Cn2c(=N)n(C)c3ccccc32)c1,13µM*,?,?,20.6µM*,?,-10.1
OCC1(Cc2ccccc2)CCN(Cc2cnc(-c3cccc4ccccc34)nc2)CC1,?,12.4%,-5.1%,?,-7.5%,-57.3*
COc1ccc(CNC(=O)Nc2nc(C(N)CCc3ccccc3)cs2)cc1 (stereo not drawn),?,/,?,?,18.4µM*,-56.1*
CNS(=O)(=O)c1cn(CC(=O)N2CCN(c3ccc(C(C)=O)cc3)CC2)cc1S(=O)(=O)NC,-24.6%,/,/,-26.4%,/,/
CCOC(=O)C1CCN(c2cc(C)nc3c(-c4ccccc4OC)c(C)nn23)CC1,18.4µM*,/,/,18.4µM*,/,/
NC(=O)COc1ccc(-n2cnnn2)cc1,-2.4%,-10.8%,0.9%,5.3%,4.4%,-2.7
COc1ccc(/C=N/n2cncn2)cc1COc1ccc(NC(C)=O)cc1,?,2.0%,0.0%,?,-1.1%,0.0
Cc1noc(C)c1COc1ccc(C(=O)OCC(=O)NCc2ccccc2Cl)cc1,?,-3.5%,-28.6%,29.1µM*,-28.0%,-8.1
CCOC(=O)c1cc2c(=O)n3ccccc3nc2n(CC2CCCO2)c1=NC(=O)c1ccc(F)cc1 (stereo not drawn),-16.9%,/,/,4.0%,/,/
CN(C)c1cc2c(cc1NS(=O)(=O)c1ccccc1)n(C)c(=O)n2C,?,?,-1.5%,?,-3.0%,4.1
Cc1ccc(C)c(S(=O)(=O)N2CCN(C(=O)Cc3ccc(S(=O)(=O)N4CCOCC4)s3)CC2)c1,?,?,-3.5%,?,-8.5%,8.9
